Measurements as given in the OligoGym collection.

Target: GABRA1
Assay: pooled miR-30 sensor sort-seq; sequence = guide strand
Conditions: shRNA
Also: reference of the scale not given here.

| Sequence | sensor-assay potency score (higher = more potent) |
| --- | --- |
| TTAACAACATTCCAACAGCTAA | -1.39 |
| TTTTCTTGTATCTTTGAACCAT | 0.355 |
| TTGTATAAGCATAACTTCCAAA | -0.726 |
| TAAACAACTTCTGCTCTTGTAT | -0.033 |
| TTTATCTCTAAAACATCTGGGC | 0.106 |
| TATATATCTACAAATGACCTAG | 0.243 |
| TACAATGAGCAACTGCACCTTT | 0.167 |
| TTGTGAGAGAATCACTGTCATT | -1.6 |
| TATATCATTGGATAGCAGCTTT | -0.213 |
| TTGTCCAAGAAGGTCATACTGG | -0.186 |
| TTTCTTGTATCTTTGAACCATC | -0.813 |
| TAGCTTGTGAAATTTAGGCAGG | -0.747 |

Target: GABRB2
Assay: as above
Conditions: shRNA

| Sequence | sensor-assay potency score (higher = more potent) |
| --- | --- |
| TTTGTAATCTACAATAGAGAAC | -1.05 |
| TATTACATTATAGGACAGCCTC | -0.766 |
| TCATAGGCTAGCATTGTGCTTC | -0.299 |
| TTAAAGCTGAGGGATAACCTGG | -0.689 |
| TACATTATAGGACAGCCTCTTA | -0.982 |
| TTAATCCAGAAGGAGACCCAGG | -0.469 |
| TTCAGGAGTCTATCCACCGTCT | 0.156 |
| TTTCAGGAGTCTATCCACCGTC | -0.228 |
| TGAAGCATCGTAATTAATCCAG | -0.467 |
| TAATCTACAATAGAGAACTGTG | -0.184 |
| TTGCGCCACATGTCGTTCCAGA | -0.912 |
| TTACATTATAGGACAGCCTCTT | -0.0422 |
| TAGGCTAGCATTGTGCTTCTGG | 0.754 |
| TTTCTCTTAAGCTTAAAGCTGA | -0.0649 |
| TCTACAATAGAGAACTGTGGAA | -0.939 |
| TCAGAAACCATATCGATGCTGG | 0.313 |
| TGAAAGTACATTGTCAAGGTAT | 0.245 |
| TTAACCAGCGACATATTACTAG | -0.576 |
| TCTGAGTCCATAAAGGACGGTG | -0.531 |
| TTATCGTTCAGGAAATAGGTAT | -0.408 |
| TATCTCTCCAGGCTTGTTGAAA | -1.12 |
| TTGTTGAAAGTACATTGTCAAG | -1.79 |

Target: GABRP
Assay: as above
Conditions: shRNA

| Sequence | sensor-assay potency score (higher = more potent) |
| --- | --- |
| TTTCATTGTCAAGTCACTGTAG | 0.714 |
| ATAATCAACAATCCTGCCCATC | -0.969 |
| TACATCATTATCTTGTCCTGTT | 0.716 |
| ATAGTGATCAACATTACTGGGG | 0.527 |
| AACTTGAACTTGTCGCTGGTTT | -0.459 |
| TTCTCGGAAGACAAACTTGAAC | -1.47 |
